Compound activity: PubChem BioAssay, National Center for Advancing Translational Sciences (NCATS)
Pf growth 96h – inhibits malaria parasite growth, 96 h | P. falciparum luciferase reporter growth, 96 h | Potency, µM (top dose mostly 28.7 µM), for inactives: at the top dose activity change, negative = inhibition, most hits filed as inhibitors | actives 6.9% (n = 320,000) | AID 504834; also: potency is read from the fitted curve at half-maximal effect
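Cell-based qHTS: luciferase-tagged P. falciparum in erythrocytes (2% hematocrit, 0.05% parasitemia final) incubated with compounds for 96 hours, 37 C, 5% CO2; luciferase detection reagent then added and luminescence measured.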
HCMV inh – blocks human cytomegalovirus replication. HFF cells, HCMV-luciferase reporter, 72 h; active compounds read low. activity change, negative = inhibition, % at 57.5 µM. actives 4.5% (n = 410,000). AID 1259415; in the data active = activity change below about -60%; inconclusive = no clear call, values can overlap the other calls; inactive = above about -39%
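Luciferase read-out from HCMV-luciferase-infected HFFs (MOI 1 PFU/cell) 72 h post infection at 37C; compounds added after 16 h cell attachment; activity normalized between buffer-only basal and Salinomycin (10uM) inhibitor controls.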
Pf growth 48h – inhibits P. falciparum growth in the first generation, 48 h; P. falciparum luciferase growth in erythrocytes, 48 h; Potency, µM (titrated, usually from 28.7 µM), for inactives: at the highest dose activity change, negative = inhibition, most hits filed as inhibitors; actives 5.9% (n = 310,000); also: potency is read from the fitted curve at half-maximal effect
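A one-generation exposure of luciferase-tagged malaria parasites in RPMI 1640/Albumax erythrocyte culture, 37 C and 5% CO2. Inhibition is inferred from decreased luminescence after adding detection reagent.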
Giardia FBPA inh – blocks Giardia fructose-bisphosphate aldolase activity; actives 0.71% (n = 290,000); Potency, µM (doses to about 59.6 µM), for inactives: at the top dose activity, negative = inhibition, usual class: inhibitors; A8B2U2; purified Giardia FBPA; also: potency is read from the fitted curve at half-maximal effect; nearly all actives have a fitted effect of over 55% in size
Target sequence (A8B2U2 whole entry, looked up): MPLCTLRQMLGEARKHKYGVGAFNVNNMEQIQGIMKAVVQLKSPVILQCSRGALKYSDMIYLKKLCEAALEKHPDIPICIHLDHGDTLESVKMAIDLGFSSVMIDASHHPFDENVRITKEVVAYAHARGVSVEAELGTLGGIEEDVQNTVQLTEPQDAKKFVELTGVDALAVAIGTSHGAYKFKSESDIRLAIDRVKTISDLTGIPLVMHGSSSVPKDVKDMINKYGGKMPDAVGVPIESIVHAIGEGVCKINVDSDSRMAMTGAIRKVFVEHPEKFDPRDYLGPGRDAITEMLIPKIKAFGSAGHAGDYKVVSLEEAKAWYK
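Giardia FBPA (40 nM reagent) was preincubated 10 min at RT with compound (up to 57.5 uM final), then substrate plus GAPDH/TPI/NAD/arsenate coupling system with diaphorase/resazurin was added; resorufin fluorescence (525/598 nm) was read after 20 min.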
Sm TGR block – inhibitors of Schistosoma mansoni thioredoxin glutathione reductase; Q962Y6; purified TGR, DTNB reduction, TNB absorbance 405 nm; actives 3% (n = 360,000); Potency, µM (doses to about 114 µM), for inactives: at the top dose activity change, negative = inhibition, usual class: inhibitors; also: potency is read from the fitted curve at half-maximal effect; nearly all actives have a fitted effect of over 60% in size
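Kinetic colorimetric format: TGR-catalysed, NADPH-driven DTNB reduction monitored via TNB absorbance. Enzyme dispensed at 20 nM; compound exposure 15 min at room temperature before reaction start.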
* marks the source's active call; other numbers are inactive results; ! = not confirmed by another sample. Most compounds without a hit are left out; they make up all but 14% or so of the library. Unless noted, calls follow the shape of the dose curve; as a rule, active = well fitted curve in the direction sought with a large enough effect; inconclusive = small, poorly fitted or top-dose-only effect, or another doubt; inactive = no such curve, though single readings can be large; an effect the other way counts as inactive or inconclusive. % is scaled to controls: 0 for no effect and ±100 for the full control effect.

`CCCCN(C(=O)c1oc2ccc(OCC)cc2c1C)c1c(N)n(CCCC)c(=O)[nH]c1=O` gave Pf growth 96h inconclusive, HCMV inh -23, Pf growth 48h inconclusive and Sm TGR block -1%.
`Cc1cc(N2CCN(Cc3nc(-c4ccc(Cl)cc4)oc3C)CC2)cc(C)n1` gave Pf growth 96h inconclusive, HCMV inh inconclusive, Pf growth 48h inconclusive, Giardia FBPA inh 3% and Sm TGR block -19%.
Screening CCN(CC)c1ccc(CN(C)CCc2ccc(OC)c(OC)c2)cc1 returned Pf growth 96h inconclusive, HCMV inh -2, Pf growth 48h -10%, Giardia FBPA inh inconclusive and Sm TGR block 6%.
`O=C(Nc1nc2n(n1)C(c1ccc(Cl)cc1)CC(c1ccc(Cl)cc1)N2)c1ccco1` (stereo not given) gave Pf growth 96h inconclusive, HCMV inh 21, Pf growth 48h 10µM*, Giardia FBPA inh 8% and Sm TGR block 5%.
COC(=O)c1c(NC(=O)c2cccc(S(=O)(=O)N3CCN(C)CC3)c2)sc(C)c1C was read as Pf growth 96h 12µM*, HCMV inh -32, Pf growth 48h inconclusive and Sm TGR block -11%.
`COc1ccc(-c2ccc(C(C)=O)cc2)cc1[C@H]1[C@H]2C=CC[C@@H](C)[C@@H]2C(=O)N1Cc1ccccc1` gave Pf growth 96h inconclusive, HCMV inh -90*, Pf growth 48h inconclusive, Giardia FBPA inh -1% and Sm TGR block inconclusive.
Cc1cccc(C)c1OCCOC(=O)c1n[nH]c2ccccc12 was read as Pf growth 96h 7%, HCMV inh inconclusive, Pf growth 48h -2%, Giardia FBPA inh -23% and Sm TGR block 20%.
Screening Cc1ccc2nc(Cl)c(CN(C(=O)c3cnccn3)C3CCCCC3)cc2c1 returned Pf growth 96h inconclusive, HCMV inh -35, Pf growth 48h inconclusive, Giardia FBPA inh 6% and Sm TGR block 8%.
`O=C(O)c1cccc(N/N=C/C2=C(Cl)c3cc(Cl)ccc3SC2)c1` gave Pf growth 96h 8.3µM*, HCMV inh 59, Pf growth 48h inactive, Giardia FBPA inh 24% and Sm TGR block inconclusive.
For COc1ccc(OC)c(CNC(=O)CCc2cn(C)c3ccccc23)c1 the results were Pf growth 96h 3.7µM*, HCMV inh 48, Pf growth 48h 8%, Giardia FBPA inh 15% and Sm TGR block 12%.
`Cc1nn(C)c(C)c1NS(=O)(=O)c1ccc(Cl)cc1` gave Pf growth 96h 0%, HCMV inh 14, Pf growth 48h 8% and Sm TGR block 2%.
Cc1ccc(S(=O)(=O)N[C@@H](Cc2ccccc2)C(=O)CCl)cc1 was read as Pf growth 96h 30%, HCMV inh 21, Pf growth 48h -14%, Giardia FBPA inh 2% and Sm TGR block 11µM*.
Screening C=CCOC(=O)C1=C(C)NC(SC)=C(C#N)C1c1ccc(OCC)cc1 (stereo not given) returned Pf growth 96h 12µM*, HCMV inh 2, Pf growth 48h 8.3µM*, Giardia FBPA inh -5% and Sm TGR block -12%.
Cc1ccc(OCc2cc(C(=O)NCC3COCCO3)no2)cc1C (stereo not given) was read as Pf growth 96h 10µM*, HCMV inh 58, Pf growth 48h -6% and Sm TGR block 2%.
Screening CCC(=O)N1CCc2cc(S(=O)(=O)CCC(=O)N3CCN(c4ccc(Cl)cc4)CC3)ccc21 returned Pf growth 96h 22%, HCMV inh -77*!, Pf growth 48h inconclusive and Sm TGR block 2%.
CC#CCC1(C(=O)OC)C(=O)NC[C@H]1c1ccccc1 (stereo not given in full) was read as Giardia FBPA inh -1%.
`Cc1ccc(NC(=O)C(C)c2cccc(C(=O)c3ccccc3)c2)cc1O` (stereo not given) gave Pf growth 96h inconclusive, HCMV inh -62*, Pf growth 48h -20%, Giardia FBPA inh -10% and Sm TGR block -6%.
Screening CCc1nc2ccc(C(=O)NCCN3CCOCC3)cn2c1N(C=O)Cc1ccc(OC)cc1 returned HCMV inh -3.
Screening COc1ccc(NC(=O)COc2ccccc2Cc2ccccc2)cc1S(=O)(=O)N1CCOCC1 returned Pf growth 96h 5.2µM*, HCMV inh -12, Pf growth 48h 12µM* and Sm TGR block inconclusive.
Screening COc1ccc(NC(=O)Cc2ccc(Cl)cc2Cl)cn1 returned Pf growth 96h 1%, HCMV inh -101*, Pf growth 48h -6%, Giardia FBPA inh -8% and Sm TGR block -15%.
Screening C=CCNc1nc(Cl)nc(NC2CCCCC2)n1 returned Pf growth 96h -3%, HCMV inh 26, Pf growth 48h 12%, Giardia FBPA inh -1% and Sm TGR block 1%.
`COc1ccccc1N1CCN(C(=O)C2CCCN(c3ncnc4c3nc3n4CCCCC3)C2)CC1` (stereo not given) gave Pf growth 96h -20%, HCMV inh 7, Pf growth 48h 9.3µM* and Sm TGR block 2%.
Screening Cc1cc(C)n(Cc2ccc(NC(=O)c3nn(C)cc3[N+](=O)[O-])cc2)n1 returned HCMV inh -101*, Pf growth 48h -9%, Giardia FBPA inh 11% and Sm TGR block 0%.
COc1ccc(-n2c(=O)c3ccccc3n(CC(=O)NCCc3ccc(OC)c(OC)c3)c2=O)cc1 was read as HCMV inh -3 and Sm TGR block 6%.
For O=C(OC(C(=O)Nc1cccc(C(F)(F)F)c1)c1ccccc1)C1CCCCC1 (stereo not given) the results were Pf growth 96h 6.6µM*, HCMV inh -13, Pf growth 48h inconclusive, Giardia FBPA inh 0% and Sm TGR block 6%.
`Cc1cccc(NC(=S)N(CCCN2CCOCC2)Cc2cn(C)c3ccccc23)c1` gave Pf growth 96h inconclusive, HCMV inh -89*, Pf growth 48h -5%, Giardia FBPA inh 0% and Sm TGR block -6%.
Screening N#CC1=C(N)Oc2n[nH]c(-c3cccs3)c2C1c1ccco1 (stereo not given) returned Pf growth 96h -2%, HCMV inh 36, Pf growth 48h -17%, Giardia FBPA inh inconclusive and Sm TGR block 32µM*.
For CN(Cc1nc2ccccc2c(=O)[nH]1)C(=O)c1cccc(S(=O)(=O)N2CCCC2)c1 the results were Pf growth 96h -4%, HCMV inh 1, Pf growth 48h 21% and Sm TGR block -4%.
For N#CC1=C(N)Oc2n[nH]c(-c3cccs3)c2C1c1ccncc1 (stereo not given) the results were Pf growth 96h inconclusive, HCMV inh 9, Pf growth 48h -11%, Giardia FBPA inh -10% and Sm TGR block 5%.
For COc1cc(NC(=O)CN2C(=O)C(=O)N(CC(C)C)C2=O)cc(OC)c1 the results were Pf growth 96h 14%, Pf growth 48h inconclusive and Sm TGR block -1%.
`CC[N+](CC)(CC#Cc1ccccc1)CC#Cc1ccccc1` gave Pf growth 96h inconclusive, HCMV inh -30, Pf growth 48h 1.5µM*, Giardia FBPA inh 1% and Sm TGR block 4%.
`C#C[C@]1(O)CC[C@H]2[C@@H]3CCC4=Cc5nc6nc7ccccc7n6cc5C[C@]4(C)[C@H]3CC[C@@]21C` gave Pf growth 96h 5.2µM*, HCMV inh -30, Pf growth 48h 3.7µM* and Sm TGR block inconclusive.
